# Like-named read-outs stand apart in the source and are kept apart here.
# Legend:
# [1] = test system: AAK1; parameters: species or system human, MV4-11 + K-562 + COLO205 + SK-N-BE2 + OVCAR-8; conditions: read-out: apparent Kd, n = 1
# [2] = test system: BMP2K; parameters: species or system human, MV4-11 + K-562 + COLO205 + SK-N-BE2 + OVCAR-8; conditions: read-out: apparent Kd, n = 1
# [3] = test system: CSNK2A1;CSNK2A3; parameters: species or system human, MV4-11 + K-562 + COLO205 + SK-N-BE2 + OVCAR-8; conditions: read-out: apparent Kd, n = 1
# [4] = test system: CSNK2A2; parameters: species or system human, MV4-11 + K-562 + COLO205 + SK-N-BE2 + OVCAR-8; conditions: read-out: apparent Kd, n = 1
# [5] = test system: FLT4; parameters: species or system human, MV4-11 + K-562 + COLO205 + SK-N-BE2 + OVCAR-8; conditions: read-out: apparent Kd, n = 1
# [6] = test system: RET; parameters: species or system human, MV4-11 + K-562 + COLO205 + SK-N-BE2 + OVCAR-8; conditions: read-out: apparent Kd, n = 1
# [7] = test system: CLK1; parameters: species or system human, MV4-11 + K-562 + COLO205 + SK-N-BE2 + OVCAR-8; conditions: read-out: apparent Kd, n = 1
# [8] = test system: CLK4; parameters: species or system human, MV4-11 + K-562 + COLO205 + SK-N-BE2 + OVCAR-8; conditions: read-out: apparent Kd, n = 1
# [9] = test system: GAK; parameters: species or system human, MV4-11 + K-562 + COLO205 + SK-N-BE2 + OVCAR-8; conditions: read-out: apparent Kd, n = 1
# [10] = test system: GSK3A; parameters: species or system human, MV4-11 + K-562 + COLO205 + SK-N-BE2 + OVCAR-8; conditions: read-out: apparent Kd, n = 1
# [11] = test system: GSK3B; parameters: species or system human, MV4-11 + K-562 + COLO205 + SK-N-BE2 + OVCAR-8; conditions: read-out: apparent Kd, n = 1
# [12] = test system: NUAK1; parameters: species or system human, MV4-11 + K-562 + COLO205 + SK-N-BE2 + OVCAR-8; conditions: read-out: apparent Kd, n = 1
# [13] = test system: PAK4; parameters: species or system human, MV4-11 + K-562 + COLO205 + SK-N-BE2 + OVCAR-8; conditions: read-out: apparent Kd, n = 1
# [14] = test system: PKN1; parameters: species or system human, MV4-11 + K-562 + COLO205 + SK-N-BE2 + OVCAR-8; conditions: read-out: apparent Kd, n = 1
# [15] = test system: PKN3; parameters: species or system human, MV4-11 + K-562 + COLO205 + SK-N-BE2 + OVCAR-8; conditions: read-out: apparent Kd, n = 1;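 for IC50: NanoBRET target engagement in HEK293T cells transiently expressing full-length PKN3 with C-terminal NanoLuc, displacement of fluorescent tracer K5 (500 nM), BRET read after 2 h equilibration at 37 °C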
# [16] = molecular target: Q6ZSR9 (human, UniProt Q6ZSR9); parameters: species or system MV4-11 + K-562 + COLO205 + SK-N-BE2 + OVCAR-8; conditions: read-out: apparent Kd, n = 1
# Q6ZSR9, sequence (Q6ZSR9 whole entry, looked up): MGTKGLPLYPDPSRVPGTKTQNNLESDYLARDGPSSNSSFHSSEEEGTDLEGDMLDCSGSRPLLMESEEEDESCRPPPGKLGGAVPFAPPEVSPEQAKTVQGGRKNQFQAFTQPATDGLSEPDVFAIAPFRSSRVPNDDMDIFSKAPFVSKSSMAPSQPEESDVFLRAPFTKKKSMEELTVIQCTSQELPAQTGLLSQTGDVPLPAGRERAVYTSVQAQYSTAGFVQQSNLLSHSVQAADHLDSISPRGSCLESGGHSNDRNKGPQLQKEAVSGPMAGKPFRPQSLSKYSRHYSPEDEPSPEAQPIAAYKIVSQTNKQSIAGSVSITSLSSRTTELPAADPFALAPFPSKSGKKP
# [17] = test system: SIK2; parameters: species or system human, MV4-11 + K-562 + COLO205 + SK-N-BE2 + OVCAR-8; conditions: read-out: apparent Kd, n = 1
# [18] = test system: FLT3; parameters: species or system human, MV4-11 + K-562 + COLO205 + SK-N-BE2 + OVCAR-8; conditions: read-out: apparent Kd; compound concentrations: 100 nM and 1000 nM (sheet 'Samples'), CATDS: 9.7213478094733505E-2; n = 1
# [19] = test system: PKN3; conditions: hek293t cells;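 for IC50: NanoBRET target engagement in HEK293T cells transiently expressing full-length PKN3 with C-terminal NanoLuc, displacement of fluorescent tracer K5 (500 nM), BRET read after 2 h equilibration at 37 °C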
# [20] = test system: MELK; parameters: species or system human, MV4-11 + K-562 + COLO205 + SK-N-BE2 + OVCAR-8; conditions: read-out: apparent Kd; compound concentrations:100 nM and 1000 nM (sheet 'Samples'); n = 1
# [21] = compound concentrations:100 nM and 1000 nM (sheet 'Samples')
structure (smiles),measurement,setting,value
Cc1ccc(Nc2ccnc(Nc3ccc4c(c3)CS(=O)(=O)C4)n2)cc1O.Cl [GW579362A],potency estimated from few doses,"[1]; compound concentrations: 100 nM and 1000 nM (sheet 'Samples'), CATDS: 3.1485270896706399E-2",1060 nM
same,potency estimated from few doses,"[2]; compound concentrations: 100 nM and 1000 nM (sheet 'Samples'), CATDS: 2.75119720973705E-2",1640 nM
same,potency estimated from few doses,"[3]; compound concentrations: 100 nM and 1000 nM (sheet 'Samples'), CATDS: 3.1042037667094801E-2",1100 nM
same,potency estimated from few doses,"[4]; compound concentrations: 100 nM and 1000 nM (sheet 'Samples'), CATDS: 3.7509924473465302E-2",666 nM
same,potency estimated from few doses,"[5]; compound concentrations: 100 nM and 1000 nM (sheet 'Samples'), CATDS: 3.6167271282575603E-2",729 nM
same,potency estimated from few doses,"[6]; compound concentrations: 100 nM and 1000 nM (sheet 'Samples'), CATDS: 5.0599670871917801E-2",349 nM
CC(C)N1CCC(n2cnc(-c3ccc(F)cc3)c2-c2ccnc(N)n2)CC1 [SB-223132],potency estimated from few doses,[1]; [21],730 nM
same,potency estimated from few doses,[2]; [21],531 nM
same,potency estimated from few doses,[7]; [21],572 nM
same,potency estimated from few doses,[8]; [21],686 nM
same,potency estimated from few doses,[3]; [21],1070 nM
same,potency estimated from few doses,[4]; [21],1400 nM
same,potency estimated from few doses,[5]; [21],968 nM
same,potency estimated from few doses,[9]; [21],333 nM
same,potency estimated from few doses,[10]; [21],359 nM
same,potency estimated from few doses,[11]; [21],441 nM
same,potency estimated from few doses,[12]; [21],1160 nM
same,potency estimated from few doses,[13]; [21],726 nM
same,potency estimated from few doses,[14]; [21],1440 nM
same,potency estimated from few doses,[15]; [21],1010 nM
same,potency estimated from few doses,[16]; [21],581 nM
same,potency estimated from few doses,[6]; [21],579 nM
same,potency estimated from few doses,[17]; [21],700 nM
CN(c1ccc(NC(=O)N2CCN(CCCN3CCOCC3)CC2)cc1)c1ccnc(Nc2ccc(CS(C)(=O)=O)cc2)n1.Cl [GW830899A],potency estimated from few doses,"[1]; compound concentrations: 100 nM and 1000 nM (sheet 'Samples'), CATDS: 3.8742372830354199E-2",411 nM
same,potency estimated from few doses,"[2]; compound concentrations: 100 nM and 1000 nM (sheet 'Samples'), CATDS: 2.31268992433276E-2",1070 nM
same,potency estimated from few doses,"[3]; compound concentrations: 100 nM and 1000 nM (sheet 'Samples'), CATDS: 1.98938138742078E-2",1550 nM
same,potency estimated from few doses,"[4]; compound concentrations: 100 nM and 1000 nM (sheet 'Samples'), CATDS: 2.19439033786193E-2",1210 nM
same,potency estimated from few doses,[18],119 nM
same,potency estimated from few doses,"[5]; compound concentrations: 100 nM and 1000 nM (sheet 'Samples'), CATDS: 1.9888583471378E-2",1550 nM
same,potency estimated from few doses,"[9]; compound concentrations: 100 nM and 1000 nM (sheet 'Samples'), CATDS: 3.3242042513279398E-2",528 nM
same,potency estimated from few doses,"[10]; compound concentrations: 100 nM and 1000 nM (sheet 'Samples'), CATDS: 3.3329188882870099E-2",525 nM
same,potency estimated from few doses,"[11]; compound concentrations: 100 nM and 1000 nM (sheet 'Samples'), CATDS: 2.6554458888549098E-2",796 nM
same,potency estimated from few doses,"[13]; compound concentrations: 100 nM and 1000 nM (sheet 'Samples'), CATDS: 2.0205846564267299E-2",1490 nM
same,potency estimated from few doses,"[15]; compound concentrations: 100 nM and 1000 nM (sheet 'Samples'), CATDS: 1.8045605554117099E-2",2080 nM
same,potency estimated from few doses,"[16]; compound concentrations: 100 nM and 1000 nM (sheet 'Samples'), CATDS: 2.6002877269984698E-2",831 nM
same,potency estimated from few doses,"[17]; compound concentrations: 100 nM and 1000 nM (sheet 'Samples'), CATDS: 2.0988983059189802E-2",1350 nM
Cl.Nc1c(C(=O)c2cccc(C#CCN3CCCCC3)c2)cnn1-c1ccc(F)cc1 [RO1154461-001],potency estimated from few doses,"[1]; compound concentrations: 100 nM and 1000 nM (sheet 'Samples'), CATDS: 1.4474046603820999E-2",607 nM
same,potency estimated from few doses,"[2]; compound concentrations: 100 nM and 1000 nM (sheet 'Samples'), CATDS: 1.20459910405703E-2",1000 nM
same,potency estimated from few doses,"[7]; compound concentrations: 100 nM and 1000 nM (sheet 'Samples'), CATDS: 1.5060802907151999E-2",552 nM
same,potency estimated from few doses,"[8]; compound concentrations: 100 nM and 1000 nM (sheet 'Samples'), CATDS: 1.3844573276346099E-2",679 nM
same,potency estimated from few doses,"[3]; compound concentrations: 100 nM and 1000 nM (sheet 'Samples'), CATDS: 1.1541786487004701E-2",1140 nM
same,potency estimated from few doses,"[4]; compound concentrations: 100 nM and 1000 nM (sheet 'Samples'), CATDS: 1.10304448511726E-2",1330 nM
same,potency estimated from few doses,"[5]; compound concentrations: 100 nM and 1000 nM (sheet 'Samples'), CATDS: 1.33586959494144E-2",746 nM
same,potency estimated from few doses,"[9]; compound concentrations: 100 nM and 1000 nM (sheet 'Samples'), CATDS: 4.3588593109949197E-2",81.4 nM
same,potency estimated from few doses,"[10]; compound concentrations: 100 nM and 1000 nM (sheet 'Samples'), CATDS: 3.2177955723616897E-2",129 nM
same,potency estimated from few doses,"[11]; compound concentrations: 100 nM and 1000 nM (sheet 'Samples'), CATDS: 1.7633019943865499E-2",387 nM
same,potency estimated from few doses,"[12]; compound concentrations: 100 nM and 1000 nM (sheet 'Samples'), CATDS: 1.03638923622048E-2",1670 nM
same,potency estimated from few doses,"[13]; compound concentrations: 100 nM and 1000 nM (sheet 'Samples'), CATDS: 1.4039072021364001E-2",656 nM
same,potency estimated from few doses,"[14]; compound concentrations: 100 nM and 1000 nM (sheet 'Samples'), CATDS: 1.0439948324783401E-2",1630 nM
same,potency estimated from few doses,"[15]; compound concentrations: 100 nM and 1000 nM (sheet 'Samples'), CATDS: 1.05012639622415E-2",1590 nM
same,potency estimated from few doses,"[16]; compound concentrations: 100 nM and 1000 nM (sheet 'Samples'), CATDS: 1.44791042777868E-2",607 nM
same,potency estimated from few doses,"[6]; compound concentrations: 100 nM and 1000 nM (sheet 'Samples'), CATDS: 1.69120998976478E-2",424 nM
same,potency estimated from few doses,"[17]; compound concentrations: 100 nM and 1000 nM (sheet 'Samples'), CATDS: 1.66377583432985E-2",439 nM
Cc1cccc(-c2nc(Nc3ccncc3)c3sccc3n2)n1 [GW869641X],potency estimated from few doses,[15]; [21],97.8 nM
same,IC50,"[19]; read-out: Average, SD, n = 3",1580 nM
same,IC50,[19]; read-out: Rep 1,4190 nM
same,IC50,[19]; read-out: Rep 2,472 nM
same,IC50,[19]; read-out: Rep 4,87.1 nM
NCCNS(=O)(=O)c1ccc(-c2ccnc3[nH]ccc23)cc1 [GSK977617A],potency estimated from few doses,[1]; [21],429 nM
same,potency estimated from few doses,[2]; [21],817 nM
same,potency estimated from few doses,[7]; [21],294 nM
same,potency estimated from few doses,[8]; [21],413 nM
same,potency estimated from few doses,[3]; [21],782 nM
same,potency estimated from few doses,[4]; [21],766 nM
same,potency estimated from few doses,[5]; [21],1050 nM
same,potency estimated from few doses,[9]; [21],280 nM
same,potency estimated from few doses,[10]; [21],257 nM
same,potency estimated from few doses,[11]; [21],361 nM
same,potency estimated from few doses,[20],866 nM
same,potency estimated from few doses,[12]; [21],1100 nM
same,potency estimated from few doses,[13]; [21],652 nM
same,potency estimated from few doses,[14]; [21],485 nM
same,potency estimated from few doses,[15]; [21],444 nM
same,potency estimated from few doses,[16]; [21],450 nM
same,potency estimated from few doses,[6]; [21],569 nM
same,potency estimated from few doses,[17]; [21],560 nM
